Experimental findings from PubChem BioAssay (NCATS) are described below.

Results filed as inconclusive are left out. Where a call stands in place of a potency, no number is given. The source made the active and inactive calls. Calls come from the whole dose curve; as a rule, active = well fitted activation curve with a large enough effect; inconclusive = small, poorly fitted or top-dose-only effect; inactive = no such curve, though single readings can be large or run the other way. Starred links: 1 amine or outer side, 2 acyl side, 3 side chain; linkers in the order of their positions; H or OH if unused. Positions of bridges follow the written chain, without caps; N, C: chain ends. Non-standard residues stand in square brackets, D forms with d. Residues, ends and D or L forms follow the SMILES beside them. ξ: configuration not given here. *: point of attachment. X3 = C[C@@H](Oc1ccc([C@H](N[*:1])C(=O)[*:2])cc1)[C@]1(/C=C\C(=O)[*:3])CO1; d(aIle) = CC[C@H](C)[C@@H](N)C(=O)O; X2 = CC(C)[C@@H](O)C(C)C(=O)*; ξNMeF = CNC(Cc1ccccc1)C(=O)O; ξT = CC(O)C(N)C(=O)O; ξS = NC(CO)C(=O)O
Potency is the fitted concentration of half-maximal effect.

The test in a line: Redox Reaction Profiling qHTS: Assay Interference Panel against the NCATS CANVASS Library (AID 1347401). Conditions: resazurin-DTT redox cycling, fluorescence, 15 min; series mostly up to 57.1 µM. From the text: Natural products and their derivatives continue to be wellsprings of nascent therapeutic potential. However, many laboratories have limited resources for biological evaluation, leaving their previously isolated or synthesized compounds largely or completely untested. To address this issue, the Canvass library of natural products was assembled (https://tripod.nih.gov/canvass), in collaboration with academic and industry researchers, for quantitative high-throughput screening (qHTS) across a diverse set of cell-based and biochemical assays. The pure (>85% purity by liquid chromatography/mass spectrometry [LC/MS]) Canvass library of 346 natural products were submitted by 45 academic laboratories and companies around the world. We collected pure natural products to circumvent deconvolution and structure elucidation due to time and resource limitations. The library was formatted into 1536-well plates and evaluated in 50 qHTS (in an 11-pnt concentration series) bioassays with broad scope of disease-relevant mechanisms. The resulting data set from 50 different assays was then systematically analyzed to identify overall trends and specific natural products with interesting biological activities. Reported herein are the results of each individual qHTS and their corresponding assay protocol. This profiling assay measures the resazurin-to-resorufin redox reaction in the presence of DTT and compound, and serves as a useful surrogate assay for measuring potential compound redox liability National Center for Advancing Translational Sciences (NCATS), Rockville, MD National Institute of Health (NIH), Bethesda, Maryland
Redox Profiling assay protocol: 1. In a black-solid bottom, medium binding, 1536-well plates (Greiner 789176), 4 uL of [1x] 5uM Resazurin + 200 uM DTT + buffer (50 mM HEPES pH 7.3 + 50 mM NaCl) was dispensed (into columns 1 - 48, rows 1 - 32) using a BioRAPTR FRD dispenser (Beckman Coulter). 2. 23 nL of compounds were pin transferred into the assay plates (columns 5 - 48) using the Kalypsis pin tool (Wako USA) equipped with a 1536-well pin heads. This yields a final concentration range of 0.002 - 127 uM. Control compound Chloranil (NCGC00091254-06) was also pinned (23 nL) into column 2, rows 1 - 32 (working concentration 10 mM, 1:2 dilution; 16 points titrations; n = 2). The final concentration range for the Chloranil was 0.002 to 57.2 uM. For 100% activation control, a single dose of 23 nL Chloranil (350 uM working concentration) was pinned to columns 3 and 4, rows 1-32 for a final concentration of 2 uM. 3. The assay plates were centrifuged for 15 seconds at 1000 rpm. 4. An initial fluorescence readout was obtained using the ViewLux plate reader (PerkinElmer) using a 525 nm excitation and a 598 nm emission filters. 5. The assay plates were incubated for 15 minutes in the dark. 6. After incubation, the final fluorescence readout was obtained using the ViewLux plate reader (PerkinElmer) using a 525 nm excitation and a 598 nm emission filters.
With `c1ccc2nc3c(cc2c1)[nH]c1ccccc13`, the Potency entry was “inactive”.

In the case of `CC[C@]12C=CCN3CC[C@]4(C(=C(C(=O)OC)C1)Nc1ccccc14)[C@@H]32`, the Potency result is “inactive”.

`C/C=C/[C@@H]1[C@H]2C[C@@H](C)CC[C@@H]2C(C)=C[C@H]1C(=O)c1c(O)c(-c2ccc(O)cc2)c[nH]c1=O`: the Potency result is “inactive”.

For the compound `C[C@]12CCC3[C@@H](CC[C@@H]4C[C@@H](O)CC[C@]34CO)[C@@]1(O)CC[C@@H]2C1=CC(=O)OC1` (some centres undefined), the Potency entry is “inactive”.

With `C=C[C@H]1CN2CCc3c([nH]c4cccc(OC)c34)[C@@H]2C[C@@H]1/C(=C\OC)C(=O)OC`, the Potency result is “inactive”.

Turning to `C=C(C)[C@H]1C(=O)c2c3c(cc4c5c(n1c24)[C@@]1(C)[C@@H](CC[C@H]2[C@](C)(/C=C/C=C(\C)C(=O)O)[C@@H](O)CC[C@@]21C)C5)C1=CC(C)(C)OC(C)(C)[C@H]1[C@@H]3O`, the Potency was 19.2 µM (active).

Consider `COC1=C(C2=C(OC)C(=O)c3cc4c(c(O)c3C2=O)C(=O)O[C@H](C)C4)C(=O)c2c(cc3c(c2O)C(=O)O[C@H](C)C3)C1=O`, for which the Potency is 1.14 µM (active).

As to `C=CC(C)(C)[C@@]12C[C@H]3C(=O)N/C(=C\c4cnc[nH]4)C(=O)N3[C@@H]1Nc1ccccc12`, the Potency result is “inactive”.

`C=CC(C)(C)[C@@]12C[C@H]3C(=O)N/C(=C/c4cnc[nH]4)C(=O)N3[C@@H]1Nc1ccccc12`: the Potency result is “inactive”.

As to `C/C=C1/CN2CC[C@@]34c5ccccc5N(C)[C@@H]3[C@@H]2C[C@@H]1[C@H]4C(=O)OC`, the Potency result was “inactive”.

For the compound `CCC(=O)N[C@@H](C[C@H](C)C(Cl)(Cl)Cl)C(=O)N1C(=O)C=C(OC)[C@@H]1C[C@H](C)C(Cl)Cl`, the Potency entry is “inactive”.

Consider `COC1C(O)C(C)OC(OC2C(Oc3cccc4c(O)c5c(=O)oc6ccc(C)c7c(=O)oc(c34)c5c67)OC(C)C(O)C2O)C1O` (centres undefined), for which the Potency is 2.15 µM (active).

On to `CO[C@H]1C[C@H](O[C@H]2[C@@H](O)C[C@H](O[C@H]3CC[C@]4(C=O)[C@H]5CC[C@]6(C)C(C7=CC(=O)OC7)CC[C@]6(O)[C@@H]5CC[C@]4(O)C3)O[C@@H]2C)O[C@H](C)[C@H]1O[C@H]1C[C@@H](OC)[C@@H](O[C@@H]2O[C@H](CO)[C@@H](O)[C@H](O)[C@H]2O)[C@@H](C)O1` (some centres undefined), for which the Potency result is “inactive”.

Take `CO[C@@]12c3c(C)cc(O)c4c(=O)occ(c34)C(=O)[C@@H]1[C@]13COC(=O)c4c(O)cc(C)c(c41)C(=O)[C@H]2[C@@H]3OC(C)=O`: the Potency entry was “inactive”.

`O[C@H]1C=C[C@@]23CCN(Cc4cc5c(cc42)OCO5)[C@@H]3C1`: the Potency result is “inactive”.

For `CO[C@@H](/C=C/CC/C=C/C(=O)O)[C@@H](O)[C@H](C)/C=C(\C)[C@H](O)[C@H](C)C(=O)CCCC1CC(=O)NC(=O)C1`, the Potency entry is “inactive”.

For `C/C=C1/CN2C3CC1C1=CCC(=O)N4c5ccccc5[C@@]3(C[C@@H]2C2=C[C@H]3C5CC6N(CC[C@@]67c6ccccc6N(C2=O)[C@@H]37)C/C5=C/C)[C@H]14` (some centres undefined), the Potency result is “inactive”.

In the case of `C[C@]12CC(O)C3[C@@H](CC[C@@H]4C[C@@H](O)CC[C@]34CO)[C@@]1(O)CC[C@@H]2C1=CC(=O)OC1` (some centres undefined), the Potency entry is “inactive”.

As to `CCCC[C@@H]1CC[C@H]2CCCC(CCCO)N12` (some centres undefined), the Potency result was “inactive”.

Take `CO[C@H]1[C@H](O[C@H]2CC[C@]3(C=O)[C@H]4CC[C@]5(C)[C@@H](C6=CC(=O)OC6)CC[C@]5(O)[C@@H]4CC[C@]3(O)C2)O[C@H](C)[C@H](O)[C@@H]1OC`: the Potency entry was “inactive”.

For `C1=C2CCCN[C@H]2C2CC1[C@H]1CCCCN1C2` (some centres undefined), the Potency result was “inactive”.

Take `C=C[C@]12C=CCN3CC[C@@]4(c5ccccc5NC(=O)[C@@H]4C1)[C@@H]32`: the Potency result is “inactive”.

For the compound `C/C(=C\[C@H](C)C(=O)C[C@H](O)CC1CC(=O)NC(=O)C1)[C@@H]1OC(=O)/C=C/CC/C=C/C=C/[C@@H]1C`, the Potency is 24.1 µM (active).

Regarding `CCCC[C@@H](C)/C=C1/CN2CCC[C@H]2[C@@](C)(O)[C@@H]1O`, the Potency result was “inactive”.

`CO[C@H]([C@@H](C)[C@H]1O[C@]1(C)C[C@H](C)/C=C/C=C(\C)[C@H]1O[C@@H](CC(=O)O)CC[C@@H]1C)[C@@H](C)O`: the Potency result was “inactive”.

Regarding `CC[C@@H]1CN2CCC3(Nc4cccc(OC)c4C3=O)[C@@H]2C[C@@H]1/C(=C\OC)C(=O)OC` (some centres undefined), the Potency result is “inactive”.

Consider `C/C=C1/CN2CC[C@]34C(=C(C(=O)OC)[C@H]1C[C@H]23)Nc1ccccc14`, for which the Potency entry was “inactive”.

Take `C/C=C(\C)C(=O)O[C@@H]1[C@@H](O)[C@@H]2O[C@H]3[C@H](O[C@@H](CCCCC)CCCCCCC(=O)CCC(=O)OC[C@@H](O2)[C@H]1OC(=O)/C=C/c1ccccc1)O[C@H](C)[C@H](OC(C)=O)[C@@H]3O`: the Potency entry was “inactive”.

On to `CC[C@H]1CN2CCc3c([nH]c4cccc(OC)c34)[C@@H]2C[C@@H]1/C(=C\OC)C(=O)OC`, for which the Potency entry is “inactive”.

Turning to `C[C@]12CC(O)C3[C@@H](CCC4C[C@@H](O)CC[C@@]43CO)[C@@]1(O)CC[C@@H]2C1=CC(=O)OC1` (some centres undefined), the Potency entry was “inactive”.

With `C[N+](C)(C)CCc1c[nH]c2ccccc12`, the Potency result is “inactive”.

In the case of `CC[C@H](C)[C@H]1NC(=O)[C@@H](NC(=O)C(C)[C@H](O)C(C)C)[C@@H](C)OC(=O)C2COC(=O)CNC(=O)/C=C\[C@]3(CO3)[C@@H](C)Oc3ccc(cc3)[C@H](NC1=O)C(=O)N(C)C(Cc1ccccc1)C(=O)NC(C(C)O)C(=O)N2` (some centres undefined) (X2-T[d(aIle)][X3][ξNMeF][ξT][ξS]; ester 1-C; linker 3-6 via G), the Potency result is “inactive”.

Regarding `CC(C)CC1C(=O)O[C@H](C(C)C)C(=O)N(C)C(CC(C)C)C(=O)O[C@@H](C(C)C)C(=O)N(C)C(CC(C)C)C(=O)O[C@H](C(C)C)C(=O)N(C)C(CC(C)C)C(=O)O[C@@H](C(C)C)C(=O)N1C` (some centres undefined), the Potency entry is “inactive”.

Consider `CCCCC1CC[C@H]2CCCC(CCC)N12` (some centres undefined), for which the Potency result was “inactive”.
